In PubChem BioAssay AID720650 (Broad Institute, 2013):
Unmarked numbers belong to inactive results. Activity calls are given as the source filed them. The rule behind the calls is not given here.

Assay: Biochemical counterscreen for C difficile toxins, absence of UDPG, inhibitor dose response (AID 720650)

Row | SMILES | AC50
1 | C/C(CCc1ccccc1)=N\NC(=O)C1C2CCCCC21 (centres undefined) | inactive
2 | COc1cc(Cn2nnc3ccccc32)ccc1O | 15.8 µM (active)
3 | COc1cc(NC(=O)CCc2nnc3ccc(N4CCC(C)CC4)nn23)cc(OC)c1 | inactive
4 | CCCC(=O)Nc1sc2c(c1C(=O)Nc1ccccn1)CCCC2 | inactive
5 | O=C(CCn1cnc2ccccc21)N/N=C/c1ccc(O)cc1 | 12.2 µM (active)
6 | CCCNC(=O)N1CC[C@@H]2[C@H]1c1cc(-c3ccccc3)ccc1N(C)[C@H]2CO | 3.8 µM (active)
7 | O=C(NCc1ccncc1)[C@@H]1CCCN1C(=O)[C@@H]1CCCN1 | inactive
8 | C[N+]1(CCCCSc2ccc(O)cc2)CCCCC1 | > 39 µM
9 | Cc1ccc(C2=NS(=O)(=O)N(C)C(C(=O)NCc3ccc4c(c3)OCO4)=C2)cc1 | inactive
10 | CC(C)CNC(=O)c1c(F)c(F)c(F)c(F)c1F | inactive
11 | COc1cc(O)ccc1C(=O)CCc1ccc(O)cc1 | 10.7 µM (active)
12 | CC1=NCCc2c1[nH]c1cc(O)ccc21 | 21.9 µM (active)
13 | COc1ccc(/C=C/c2nc3ccccc3n2C)cc1 | > 39 µM
14 | C[C@@H]1C=C[C@](Cc2ccccc2)(C(=O)NCC2CC2)N1C(=O)c1ccccc1 | inactive
15 | COC(=O)C1=C(c2ccc(OCc3ccccc3)cc2)C[C@@H]2CC[C@H]1N2C(=O)NCCCc1ccccc1 | inactive
16 | COc1cc(/C=C/C(=O)OCC(=O)NCc2ccco2)ccc1O | inactive
17 | CC(=O)C1=CCC(c2ccc(C)cc2)N(S(=O)(=O)c2ccc(C)cc2)C1 (centres undefined) | > 39 µM
18 | CCC(=O)N1CC[C@@H]2[C@@H](CO)N(C)c3ccc(-c4ccccc4)cc3[C@@H]21 | 6.31 µM (active)
19 | Cc1nn2cc(-c3cccc(Cl)c3)cnc2c1Br | inactive
20 | Cc1ccc(CNC(=O)Nc2cccc(C)c2)cc1 | inactive
21 | COc1cc(/C=C/c2sc3ccccc3[n+]2CCCS(=O)(=O)[O-])ccc1O | inactive
22 | CCOc1ccc2c(C)nc(NC3=NC(C)(C)C=C(C)N3)nc2c1 | inactive

Row | SMILES | AC50
23 | CNC(=O)C1Cc2c(-c3ccccc3Oc3ccccc3)ccnc2O1 (centres undefined) | > 39 µM
24 | CNC(=O)C[C@H]1CC[C@@H]2[C@H](COc3ccc(NS(=O)(=O)c4ccccc4C)cc3C(=O)N2C)O1 | inactive
25 | Cc1cccc(N/N=C/c2ccncc2)c1 | 1.1 µM (active)
26 | O=C(C[n+]1ccccc1)N/N=C/c1ccc(O)cc1 | 20.2 µM (active)
27 | CC1(C)CC(=O)C(C=Nc2ccc(O)cc2)=C(O)C1 | 5.68 µM (active)
28 | COc1cc(/C=N/NC(=O)c2nnn(-c3nonc3N)c2C(C)C)ccc1O | inactive
29 | Nc1ccccc1-c1nc2ccncc2[nH]1 | inactive
30 | COc1ccc(CCNC(=O)CCCn2nc(C)n3ccnc3c2=O)cc1OC | inactive
31 | O=C(N/N=C/c1ccc(O)c(O)c1)C1CC1 | > 39 µM
32 | CN(C)c1ccc(NC(=O)/C=C/c2c(Cl)cccc2Cl)cc1 | inactive
33 | Nc1ccc(Sc2ccc(N)cc2)cc1 | 3.22 µM (active)
34 | COCC(=O)N1CC[C@@H]2[C@H]1c1cc(-c3cccc(OC)c3)ccc1N(C)[C@H]2CO | 8.89 µM (active)
35 | Oc1ccc(-c2nc3cnccn3c2Nc2ccc3c(c2)OCCO3)cc1 | inactive
36 | NC(=O)c1ccc(NC(=O)CSc2nnc(C3CC3)n2C2CC2)cc1 | inactive
37 | COc1ccc(C(=O)/C=C/c2ccc(O)cc2)c2c1CC(O)C(C)(C)O2 (centres undefined) | inactive
38 | O=C1Nc2ccccc2C1c1ncc(C(F)(F)F)cc1Cl (centres undefined) | inactive
39 | Cc1scc(C(=O)N2CCN(c3ccc(Cl)cc3)CC2)c1C | inactive
40 | c1ccc(SCc2nc3ccccc3s2)nc1 | inactive
41 | Cc1onc(-c2c(F)cccc2Cl)c1C(=O)Nc1nnc(C(F)(F)F)s1 | inactive
42 | c1ccc(Cc2nnc3n2N=C(c2ccccc2)CS3)cc1 | inactive
43 | ClCC(CNCc1ccccc1)c1ccccc1 (centres undefined) | inactive
44 | Cc1ccc(CSc2nc3nc(C)cc(C)c3c(=O)[nH]2)cc1 | inactive
